Assay results published in PubChem BioAssay AID1159580 (chemical genetic matrix, 2015).
About 2,000 (36%) of roughly 5,500 compounds were called active. About 18% were inconclusive and are not listed. Cut-off read from the data, not from the text of the source: active = normalized growth mostly below about 0.91 (no sharp cut-off); inconclusive = no clear call, values can overlap the other calls; inactive = mostly above about 0.92. The list shows a part of the results.

Assay: chemical genetic growth profiling, strain panel (AID 1159580);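 note: tested at 20 µM; growth read once vehicle control cultures reached saturation at 30 °C; 1 = growth at the plate median or of vehicle wells; lower values mean less growth of the strain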
Details: growth OD

Measured: normalized growth

CC(=O)OC(C)(C)[C@@H]1Cc2cc3ccc(=O)oc3cc2O1
inactive: S. cerevisiae deletion strains, locus YJR066W, strain TOR1, stronger effect = lower value 0.928 | S. cerevisiae deletion strains, locus YJR075W, strain HOC1, stronger effect = lower value 0.992 | S. cerevisiae deletion strains, locus YKL009W, strain mrt4, stronger effect = lower value 1.03 | S. cerevisiae deletion strains, locus YKL068W, stronger effect = lower value 1.01 | S. cerevisiae deletion strains, locus YKL085W, strain MDH1 (second series), stronger effect = lower value 0.998 | S. cerevisiae deletion strains, locus YKL085W, strain MDH1, stronger effect = lower value 0.998 | S. cerevisiae deletion strains, locus YKL160W, strain elf1, stronger effect = lower value 1.02 | S. cerevisiae deletion strains, locus YKL190W, strain CNB1, stronger effect = lower value 1.01 | S. cerevisiae deletion strains, locus YKR001C, strain vps1, stronger effect = lower value 1 | S. cerevisiae deletion strains, locus YKR026C, strain gcn3, stronger effect = lower value 0.957 | S. cerevisiae deletion strains, locus YKR091W, strain srl3, stronger effect = lower value 0.975 | S. cerevisiae deletion strains, locus YLL001W, strain dnm1, stronger effect = lower value 0.984 | S. cerevisiae deletion strains, locus YLL026W, stronger effect = lower value 0.97 | S. cerevisiae deletion strains, locus YLL041C, strain sdh2, stronger effect = lower value 0.984 | S. cerevisiae deletion strains, locus YLR027C, strain aat2, stronger effect = lower value 0.962 | S. cerevisiae deletion strains, locus YLR039C, strain RIC1, stronger effect = lower value 1.07 | S. cerevisiae deletion strains, locus YLR058C, strain SHM2, stronger effect = lower value 0.999 | S. cerevisiae deletion strains, locus YLR102C, strain apc9, stronger effect = lower value 1 | S. cerevisiae deletion strains, locus YLR113W, strain HOG1, stronger effect = lower value 1.04 | S. cerevisiae deletion strains, locus YLR221C, strain rsa3, stronger effect = lower value 1.01 | S. cerevisiae deletion strains, locus YLR258W, strain gsy2, stronger effect = lower value 0.951 | S. cerevisiae deletion strains, locus YLR262C, strain YPT6 (second series), stronger effect = lower value 1.01 | S. cerevisiae deletion strains, locus YLR262C, strain YPT6, stronger effect = lower value 1.07 | S. cerevisiae deletion strains, locus YLR268W, strain sec22, stronger effect = lower value 1.04 | S. cerevisiae deletion strains, locus YLR320W, strain mms22, stronger effect = lower value 0.956 | S. cerevisiae deletion strains, locus YLR330W, strain CHS5, stronger effect = lower value 1 | S. cerevisiae deletion strains, locus YLR342W, strain FKS1 (second series), stronger effect = lower value 0.994 | S. cerevisiae deletion strains, locus YLR342W, strain FKS1, stronger effect = lower value 0.969 | S. cerevisiae deletion strains, locus YLR357W, strain rsc2, stronger effect = lower value 0.971 | S. cerevisiae deletion strains, locus YLR370C, strain arc18, stronger effect = lower value 0.973 | S. cerevisiae deletion strains, locus YLR371W, strain rom2, stronger effect = lower value 1.03 | S. cerevisiae deletion strains, locus YLR384C, strain iki3, stronger effect = lower value 0.979 | S. cerevisiae deletion strains, locus YLR418C, strain cdc73, stronger effect = lower value 0.975 | S. cerevisiae deletion strains, locus YML016C, strain PPZ1, stronger effect = lower value 0.999 | S. cerevisiae deletion strains, locus YML032C, strain rad52, stronger effect = lower value 0.987 | S. cerevisiae deletion strains, locus YML120C, strain ndi1, stronger effect = lower value 0.99 | S. cerevisiae deletion strains, locus YML124C, strain tub3, stronger effect = lower value 0.994 | S. cerevisiae deletion strains, locus YMR058W, strain fet3, stronger effect = lower value 0.969 | S. cerevisiae deletion strains, locus YMR078C, strain ctf18, stronger effect = lower value 1.01 | S. cerevisiae deletion strains, locus YMR125W, strain sto1, stronger effect = lower value 0.941 | S. cerevisiae deletion strains, locus YMR129W, stronger effect = lower value 0.962 | S. cerevisiae deletion strains, locus YMR205C, strain PFK2, stronger effect = lower value 0.915 | S. cerevisiae deletion strains, locus YMR223W, strain ubp8, stronger effect = lower value 0.982 | S. cerevisiae deletion strains, locus YMR231W, strain pep5, stronger effect = lower value 0.968 | S. cerevisiae deletion strains, locus YMR263W, strain SAP30, stronger effect = lower value 0.997 | S. cerevisiae deletion strains, locus YMR307W, strain GAS1, stronger effect = lower value 1.03 | S. cerevisiae deletion strains, locus YNL067W, strain RPL9B, stronger effect = lower value 0.999 | S. cerevisiae deletion strains, locus YNL071W, strain lat1, stronger effect = lower value 0.985 | S. cerevisiae deletion strains, locus YNL183C, strain NPR1, stronger effect = lower value 0.983 | S. cerevisiae deletion strains, locus YNL209W, strain ssb2, stronger effect = lower value 0.975 | S. cerevisiae deletion strains, locus YNL233W, strain BNI4, stronger effect = lower value 0.988 | S. cerevisiae deletion strains, locus YNL248C, strain rpa49, stronger effect = lower value 1.02 | S. cerevisiae deletion strains, locus YNL250W, strain rad50, stronger effect = lower value 1.01 | S. cerevisiae deletion strains, locus YNL271C, strain bni1, stronger effect = lower value 1 | S. cerevisiae deletion strains, locus YNL298W, strain CLA4, stronger effect = lower value 1.01 | S. cerevisiae deletion strains, locus YNL307C, strain MCK1, stronger effect = lower value 1 | S. cerevisiae deletion strains, locus YNL322C, strain KRE1 (second series), stronger effect = lower value 0.951 | S. cerevisiae deletion strains, locus YNR049C, strain mso1, stronger effect = lower value 0.955 | S. cerevisiae deletion strains, locus YNR052C, strain pop2, stronger effect = lower value 1 | S. cerevisiae deletion strains, locus YOL012C, strain htz1 0.921 | S. cerevisiae deletion strains, locus YOL147C, strain pex11, stronger effect = lower value 0.997 | S. cerevisiae deletion strains, locus YOR001W, strain rrp6, stronger effect = lower value 1.01 | S. cerevisiae deletion strains, locus YOR061W, strain CKA2, stronger effect = lower value 1.01 | S. cerevisiae deletion strains, locus YOR069W, strain VPS5, stronger effect = lower value 1 | S. cerevisiae deletion strains, locus YOR070C, strain gyp1, stronger effect = lower value 0.995 | S. cerevisiae deletion strains, locus YOR080W, strain dia2, stronger effect = lower value 0.982 | S. cerevisiae deletion strains, locus YOR083W, strain WHI5, stronger effect = lower value 1.02 | S. cerevisiae deletion strains, locus YOR106W, strain vam3, stronger effect = lower value 1.02 | S. cerevisiae deletion strains, locus YOR136W, strain idh2, stronger effect = lower value 0.999 | S. cerevisiae deletion strains, locus YOR144C, strain elg1, stronger effect = lower value 1 | S. cerevisiae deletion strains, locus YOR184W, strain ser1, stronger effect = lower value 0.968 | S. cerevisiae deletion strains, locus YOR231W, strain MKK1, stronger effect = lower value 0.963 | S. cerevisiae deletion strains, locus YOR265W, strain rbl2, stronger effect = lower value 0.976 | S. cerevisiae deletion strains, locus YOR270C, strain vph1, stronger effect = lower value 0.935 | S. cerevisiae deletion strains, locus YOR290C, strain snf2, stronger effect = lower value 0.916 | S. cerevisiae deletion strains, locus YOR316C, strain cot1, stronger effect = lower value 0.995 | S. cerevisiae deletion strains, locus YPL051W, strain arl3, stronger effect = lower value 1 | S. cerevisiae deletion strains, locus YPL078C, strain atp4, stronger effect = lower value 0.993 | S. cerevisiae deletion strains, locus YPL106C, strain sse1, stronger effect = lower value 0.946 | S. cerevisiae deletion strains, locus YPL240C, strain hsp82, stronger effect = lower value 0.995 | S. cerevisiae deletion strains, locus YPL241C, strain CIN2, stronger effect = lower value 0.996 | S. cerevisiae deletion strains, locus YPL256C, strain CLN2, stronger effect = lower value 0.962 | S. cerevisiae deletion strains, locus YPR119W, strain clb2, stronger effect = lower value 1.02 | S. cerevisiae deletion strains, locus YPR141C, strain kar3, stronger effect = lower value 1 | S. cerevisiae deletion strains, locus YPR163C, strain tif3, stronger effect = lower value 1 | S. cerevisiae deletion strains, locus YPR167C, strain met16, stronger effect = lower value 1 | S. cerevisiae deletion strains, strain wtn01, stronger effect = lower value 1.01 | S. cerevisiae strains, strain wild type, stronger effect = lower value 1
